A selection: hits, their analogues and other compounds. The true share with any hit is near 21%.
Pf growth 96h = P. falciparum growth inhibition at 96 hours. P. falciparum luciferase reporter growth, 96 h. 320,000 compounds, 6.9% hits. Potency, µM (top dose mostly 28.7 µM), for the others: at the highest dose activity change, negative = inhibition, usual class: inhibitors; also: potency is read from the fitted curve at half-maximal effect; % is scaled to controls: 0 for no effect and ±100 for the full control effect
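Two-generation exposure (96 h) targets delayed-death phenotype. Reporter parasites carrying integrated firefly luciferase, in red cells at 2% hematocrit and 0.05% parasitemia final, kept at 37 C, 5% CO2; luminescence loss indicates inhibition.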
Shiga inhibitor = blocks Shiga toxin action in Vero cells; Vero cells, Shiga toxin protein synthesis inhibition reporter; inhibition, % at 38.7 µM; 290,000 compounds, 9.2% hits; AID 2315; in the data active = inhibition mostly above about 28%, no sharp cut-off; inactive = mostly below about 43%; also: 0% is about no effect
Pf growth 48h = P. falciparum growth inhibition at 48 hours (one generation). P. falciparum luciferase growth in erythrocytes, 48 h. Potency, µM (highest dose often 28.7 µM), without a hit: at the highest dose activity change, negative = inhibition, actives largely listed as inhibitors. 310,000 compounds, 5.9% hits; also: potency is read from the fitted curve at half-maximal effect; % is scaled to controls: 0 for no effect and ±100 for the full control effect
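Luciferase-expressing parasites in RBCs, 2% Hct / 0.1% parasitemia final; RPMI 1640 + 0.5% Albumax; 37 C, 5% CO2, one generation; luminescence read-out, lower signal = inhibition.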
NS1 function inh = inhibitors of influenza NS1 protein function | Potency, µM (doses to about 46.1 µM), for the others: top-dose activity, positive = more growth | 270,000 compounds, 0.4% hits; calls by dose curve; also: potency is read from the fitted curve at half-maximal effect; actives are rising curves; nearly all actives have a fitted effect of over 50% in size
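A cell-based growth assay was used: compounds that relieve NS1-induced slow growth of budding yeast raise OD600. Assay medium was yeast nitrogen base with ammonium sulphate and -URA supplement, pH 6.0, with 2% galactose.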
CHX counter = counter-screen hit for Shiga toxin inhibitors, cycloheximide; 300,000 compounds, 12% hits; cell reporter, cycloheximide protein synthesis inhibition counterscreen; AID 2314; max response, %; in the data active = max response mostly above about 13%, no sharp cut-off; inactive = mostly below about 14%; also: read at 38.3 µM for the half of the compounds with a filed dose; 0% is about no effect
* marks the source's active call; other numbers are inactive results; i = inactive; ? = inconclusive; nt = not tested or not shown; [ ] = dose if it differs, or a comment. Unless noted, calls follow the shape of the dose curve; as a rule, active = well fitted inhibition curve with a large enough effect; inconclusive = small, poorly fitted or top-dose-only effect, or another doubt; inactive = no such curve, though single readings can be large or run the other way.

SMILES | Pf growth 96h | Shiga inhibitor | Pf growth 48h | NS1 function inh | CHX counter
CC1CCC(NC(=O)CN2C(=O)NC3(CCCCCC3)C2=O)CC1 (stereo unspecified) | 6.3% | nt | 7.3% | nt | nt
COc1cc(C(=O)Nc2cc(-c3nc4cc(C)ccc4o3)ccc2C)cc(OC)c1OC | 10.1% | 15.1 | 38.1% | 9.7% | 8.9
O=C(CSc1nnc(-c2cccnc2)n1-c1ccccc1)NCc1ccc2c(c1)OCO2 | -0.7% | 18.9 | -19.7% | -9.0% | -3.3
CC(=O)Nc1nc(Cn2nnc(-c3ccc4c(c3)OCO4)n2)nc(N(C)C)n1 | -12.5% | -3.1 | -4.1% | nt | -0.4
COc1ccc(S(=O)(=O)NCCc2cn3nc(C)c(C)nc3n2)cc1 | 19.2% | -6.2 | 0.4% | 0.0% | 9.6
CSc1ccccc1NC(=O)c1csc(C)c1 | 10.4µM* | 35.9* | 36.1% | -1.4% | 30.7*
O=C(COc1cccnc1[N+](=O)[O-])NCCc1ccccc1 | 26.1% | 16.3 | 7.0% | 0.1% | 14.1*
CCN1CCN(CCCNC(=O)CN2C(=O)c3cccnc3Oc3ccc(Cl)cc32)CC1 | ? | -7.9 | 2.5% | -1.8% | -5.6
CC(C)CN1C(=O)c2ccc(C(=O)NCc3ccccn3)cc2C1=O | 43.4% | 0.4 | 0.3% | 4.3% | -2.5
COCCN=C1Sc2nc3cc(C)c(C)cc3cc2CN1Cc1cccs1 | ? | 6.3 | 10.4µM* | -1.4% | 11.1
CC(=O)O/N=C/c1c(C)c(C=O)n2ccccc12 | 13.8% | -21.1 | 21.4% | -2.6% | -0.4
CCN(CC(=O)Nc1ccccc1C(F)(F)F)C(=O)CCc1c(C)[nH]c(=O)c(C#N)c1C | 6.3% | 3.8 | -4.2% | 0.1% | -2.3
Cc1cc(N2CCN(C)CC2)nc2ccc(NC(=S)N3CCN(c4ccc(F)cc4)CC3)cc12 | 3.7µM* | -32.2 | -16.7% | nt | -3.7
CC(Sc1nnc2c(n1)[nH]c1ccccc12)C(=O)N(C)C1CCCCC1 (stereo unspecified) | ? | -8.6 | ? | -13.0% | -6.2
O=C(NC1CCS(=O)(=O)C1)Oc1ccccc1 (stereo unspecified) | -4.2% | -22.2 | nt | -2.1% | -6.1
O=C(Nc1ccc(NC(=O)C2CC2)cn1)c1ccccc1 | 12.9% | 43.0* | 113.6% | -5.6% | 25.7*
CCOC(=O)C1(CCOc2ccccc2)CCN(Cc2cc(OC)ccc2OC)CC1 | 0.0% | -13.8 | ? | 2.6% | -0.7
O=C(CCCSc1ccccc1)Nc1ccc(Cl)c(S(=O)(=O)N2CCOCC2)c1 | 10.4µM* | nt | 13.1µM* | nt | nt
Cn1cnnc1SCC(=O)n1c2ccccc2c2ccccc21 | 17.2% | -10.6 | 1.4% | -11.0% | -2.5
O=C1CSC(=S)N1c1ccc(F)c(Cl)c1 | 11.7µM* | 4.0 | ? | -79.8% | 0.7
CSc1nc(N(C)NC(=O)c2ccc(F)cc2)c2ccccc2n1 | 2.33µM* | -13.3 | 2.08µM* | 10.4% | -1.7
O=C(CCC1N=C2c3ccccc3N=C(SCC(=O)NCC3CCCO3)N2C1=O)NCc1ccc(F)cc1 (stereo unspecified) | ? | -3.4 | -10.9% | 10.2% | -6.3
CCOC(=O)c1c(NC(=O)CN(CC)CC)sc2c1CCC2 | 33.2% | -10.5 | 11.7µM* | -19.1% | -1.9
C#CCOCCOCCOCCNc1nc(N2CCN(C(=O)[C@H](CCC(=O)O)n3cc(C(N)CC(C)C)nn3)CC2)nc(N2CCN(C(=O)[C@H](Cc3ccc(O)cc3)n3cc(C(N)CC(C)C)nn3)CC2)n1 (stereo partly specified) | ? | -9.7 | ? | 2.5% | -3.0
O=C(CSc1nnc(-c2ccncc2)o1)N1CCCCCC1 | -11.2% | 33.7 | 26.5% | -2.4% | 9.9
SMILES | Pf growth 96h | Shiga inhibitor | Pf growth 48h | NS1 function inh | CHX counter
COc1ccc(N2CCN(C(=O)c3cn(Cc4ccccc4)nc3-c3cccnc3)CC2)cc1 | 10.4µM* | nt | ? | nt | nt
COC(=O)c1c(C)[nH]c(C(=O)CN(C)CC(=O)Nc2cccc(F)c2)c1C | -15.8% | nt | -27.5% | nt | nt
CCn1cc2nc(SCC(=O)Nc3ccc(F)cc3F)n(Cc3ccccc3)c(=O)c2n1 | 13.1µM* | -6.3 | ? | 6.4% | 9.4
COc1cc(C(=O)O[C@H]2C/C(C)=C/CC/C(C)=C/[C@@H](O)C2C(C)C)ccc1O (stereo partly specified) | nt | -2.2 | nt | nt | 11.0
Cc1nc(N)nc(COc2ccccc2)n1 | 108.2% | 46.0* | 42.9% | -0.7% | 36.8*
CCC(=O)NNc1ncnc2c1cnn2-c1ccccc1 | ? | 20.9 | 8.0% | nt | 12.2
COc1ccc(OC)c(NC(=O)c2cccc(C)c2[N+](=O)[O-])c1 | 1.65µM* | 25.5 | 9.4% | -6.8% | -0.8
CC(C(=O)N1CCOCC1)N1C(=O)c2ccccc2C1=O (stereo unspecified) | nt | -48.1 | 16.8% | ? | -7.0
N#CCOc1ccc2oc(-c3ccco3)cc(=O)c2c1 | 2.5% | 19.4 | 22.1% | nt | 11.0
CCN1CCN(C(=S)NCCc2ccccc2)CC1 | 37.8% | 43.2* | 48.6% | -9.7% | 24.4*
COCCCn1c(SCC(=O)N2CCCC(C)C2)nnc1-c1ccco1 (stereo unspecified) | 0.586µM* | -11.7 | -5.4% | 0.6% | -2.0
